This is an account of results in PubChem BioAssay (NCATS).

Values joined by “and” are separate entries in the source; they are usually repeats but may differ in a detail not shown here. Identical values can stand only once. Results filed as inconclusive are left out. Active and inactive are the calls of the source. Unless noted, the call rests on the fitted dose curve; in most records, active means well fitted curve in the direction sought with a large enough effect; inconclusive means small, poorly fitted or top-dose-only effect, or another doubt; inactive means no such curve, though single readings can be large; an effect the other way counts as inactive or inconclusive.

Experiment [1] is described as follows: qHTS to identify inhibitors of the type 1 interferon - major histocompatibility complex class I in skeletal muscle: primary screen against the NCATS Mechanism Interrogation Plate v5.0 (MIPE) Libary (AID 1347411). Further: nearly all actives have a fitted effect of over 65% in size. Further: potency means the concentration at half of the fitted maximal effect.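 On activity change, negative = inhibition: plate controls were vehicle for no effect and reference inhibitor for full effect.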 An outline of the steps: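 IFN-beta-driven (4 ng/ml) HLA-B-HiBit expression in CRISPR-tagged C25cl48 myoblasts; compounds 11-pt, 1:3, max 46 uM, 24 hr exposure; lytic NanoLuc complementation luminescence.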
A general note: qHTS replaces the single test concentration by a dilution series.

Experiment [2] addresses Calcium and integrin-binding protein 1 (Homo sapiens) (UniProt Q99828). Kind of experiment: Primary qHTS for Identification of Calcium Integrin Binding Protein 1 (CIB1) Competitor (AID 1508620).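 Further: GST tagged CIB1 binding a fluorescein labelled alphaIIb integrin peptide tracer; top concentration of the series differs between compounds; on the % scale 0 is the no-effect control and ±100 the full control effect.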 An outline of the steps:
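Fluorescence polarization competition: CIB1-GST (1 uM final) preincubated with compound 15 min at room temperature, then FITC-labeled alphaIIb peptide (100 nM final) added for another 15 min. Polarization read at Ex 480/Em 540.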

Experiment [3] in a line: Primary qHTS for small molecule stabilizers of the endoplasmic reticulum resident proteome: Secreted ER Calcium Modulated Protein (SERCaMP) assay (AID 1508630). Further: on the % scale 0 is the no-effect control and ±100 the full control effect. In outline: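 The SH-SY5Y reporter protocol was run at 3 concentrations up to 38.3 uM (primary) or 11 concentrations (follow-up): 16 h compound, 100 nM thapsigargin for 4 h, then extracellular luciferase luminescence.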

Experiment [4] concerns the target Cytochrome P450 2C9 (Homo sapiens) (UniProt P11712). In words: Cytochrome P450 family 2 subfamily C member 9 (CYP2C9) small molecule antagonists: luciferase biochemical (cell-free) qHTS assay (AID 1645842; active means well fitted curve in the direction sought with a large enough effect in the repeat runs; an effect the other way counts as inactive or inconclusive; further: nearly all actives have a fitted effect of over 55% in size; further: potency means the concentration at half of the fitted maximal effect; on activity change, negative = inhibition: on the % scale 0 is the no-effect control and ±100 the full control effect). In outline: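 P450-Glo CYP2C9 system: proluciferin substrate with enzyme in mix containing 0.4% BSA, 10 min at room temperature, then NADPH regeneration solution added and incubated 1 h at 37C. Detection reagent stopped reaction; luminescence read after 20 min as RLU.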

Experiment [5] in a line: Primary qHTS for inhibitors of nuclear receptor binding SET domain protein 2 (NSD2) in an isogenic RCH-ACV NSD2 p.E1099K mutant (9B) (AID 1645876). Further: nearly all actives have a fitted effect of over 70% in size. Further: potency means the concentration at half of the fitted maximal effect.
Experiment [6] is described as follows: Primary qHTS for inhibitors of nuclear receptor binding SET domain protein 2 (NSD2) in an RCH-ACV wild type WT cells (2C) (AID 1645877). Further: nearly all actives have a fitted effect of over 70% in size. Further: potency means the concentration at half of the fitted maximal effect.
In experiment [7] the target is Catechol O-methyltransferase (Homo sapiens) (UniProt P21964). In words: Confirmatory Screen for Target Class Profiling of Small Molecule Inhibitors of Methyltransferases (AID 1745852; calls by dose curve; on activity change, negative = inhibition: on the % scale 0 is the no-effect control and ±100 the full control effect). The following applies: MTase-Glo luminescence, SAH detection, recombinant enzyme; measured here: COMT max response; stronger effect = lower value.
Chain of Catechol O-methyltransferase (Homo sapiens) (P21964 whole entry, looked up): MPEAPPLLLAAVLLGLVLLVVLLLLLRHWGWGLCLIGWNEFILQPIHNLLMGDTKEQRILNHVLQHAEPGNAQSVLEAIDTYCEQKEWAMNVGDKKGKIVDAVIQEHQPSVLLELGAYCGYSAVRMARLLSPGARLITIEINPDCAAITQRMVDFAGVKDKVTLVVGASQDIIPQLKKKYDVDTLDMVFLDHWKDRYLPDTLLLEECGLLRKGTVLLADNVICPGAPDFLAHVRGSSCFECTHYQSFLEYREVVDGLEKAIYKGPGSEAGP
Experiment [8] has as its target Guanidinoacetate N-methyltransferase (Homo sapiens) (UniProt Q14353). The experiment is described as above. The following applies: activity change, negative = inhibition: at 57.3 µM (top of the series).
Experiment [9] deals with Nicotinamide N-methyltransferase (Homo sapiens) (UniProt P40261). The experiment is described as above. The following applies: MTase-Glo luminescence, SAH detection, recombinant enzyme; measured here: NNMT max response; stronger effect = lower value.
Chain of Nicotinamide N-methyltransferase (Homo sapiens) (P40261 whole entry, looked up): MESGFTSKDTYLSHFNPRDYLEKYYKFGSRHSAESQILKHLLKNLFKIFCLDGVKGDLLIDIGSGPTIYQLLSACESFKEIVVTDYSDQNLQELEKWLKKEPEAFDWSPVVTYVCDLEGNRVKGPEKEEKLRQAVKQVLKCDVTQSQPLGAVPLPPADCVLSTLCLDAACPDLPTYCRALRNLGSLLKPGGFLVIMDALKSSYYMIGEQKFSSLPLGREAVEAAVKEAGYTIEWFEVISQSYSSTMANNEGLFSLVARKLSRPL
The target in experiment [10] is Cytochrome P450 2D6 (Homo sapiens) (UniProt P10635). In words: Cytochrome P450 family 2 subfamily D member 6 (CYP2D6) small molecule antagonists: luciferase biochemical (cell-free) qHTS assay (AID 1645840; active means well fitted curve in the direction sought with a large enough effect in the repeat runs; an effect the other way counts as inactive or inconclusive; further: on the % scale 0 is the no-effect control and ±100 the full control effect; nearly all actives have a fitted effect of over 55% in size). An outline of the steps:
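P450-Glo CYP2D6 system: proluciferin substrate converted by enzyme to luciferin, read by luminescence proportional to activity. Enzyme-substrate mix with compound 10 min at room temperature, then NADPH regeneration 1 h before detection reagent.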

Chain of Cytochrome P450 2C9 (Homo sapiens) (P11712 whole entry, looked up): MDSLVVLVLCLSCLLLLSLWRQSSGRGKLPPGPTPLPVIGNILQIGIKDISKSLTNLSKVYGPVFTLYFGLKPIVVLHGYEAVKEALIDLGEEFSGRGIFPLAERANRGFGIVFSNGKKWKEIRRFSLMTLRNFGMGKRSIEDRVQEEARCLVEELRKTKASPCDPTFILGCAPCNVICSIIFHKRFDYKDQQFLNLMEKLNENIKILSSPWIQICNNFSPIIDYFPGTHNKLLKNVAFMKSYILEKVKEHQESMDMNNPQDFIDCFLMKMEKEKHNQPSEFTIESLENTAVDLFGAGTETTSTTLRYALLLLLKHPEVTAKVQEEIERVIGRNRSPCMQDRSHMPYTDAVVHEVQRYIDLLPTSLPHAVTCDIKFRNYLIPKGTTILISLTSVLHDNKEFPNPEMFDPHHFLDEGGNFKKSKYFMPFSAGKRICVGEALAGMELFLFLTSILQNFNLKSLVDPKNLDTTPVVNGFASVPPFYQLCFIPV
Chain of Calcium and integrin-binding protein 1 (Homo sapiens) (Q99828 whole entry, looked up): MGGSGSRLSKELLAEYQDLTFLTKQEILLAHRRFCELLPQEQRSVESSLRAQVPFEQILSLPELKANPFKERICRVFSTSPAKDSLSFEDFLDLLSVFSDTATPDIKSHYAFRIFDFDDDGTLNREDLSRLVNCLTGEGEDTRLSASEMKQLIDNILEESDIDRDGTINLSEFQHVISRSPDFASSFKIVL
Chain of Cytochrome P450 2D6 (Homo sapiens) (P10635 whole entry, looked up): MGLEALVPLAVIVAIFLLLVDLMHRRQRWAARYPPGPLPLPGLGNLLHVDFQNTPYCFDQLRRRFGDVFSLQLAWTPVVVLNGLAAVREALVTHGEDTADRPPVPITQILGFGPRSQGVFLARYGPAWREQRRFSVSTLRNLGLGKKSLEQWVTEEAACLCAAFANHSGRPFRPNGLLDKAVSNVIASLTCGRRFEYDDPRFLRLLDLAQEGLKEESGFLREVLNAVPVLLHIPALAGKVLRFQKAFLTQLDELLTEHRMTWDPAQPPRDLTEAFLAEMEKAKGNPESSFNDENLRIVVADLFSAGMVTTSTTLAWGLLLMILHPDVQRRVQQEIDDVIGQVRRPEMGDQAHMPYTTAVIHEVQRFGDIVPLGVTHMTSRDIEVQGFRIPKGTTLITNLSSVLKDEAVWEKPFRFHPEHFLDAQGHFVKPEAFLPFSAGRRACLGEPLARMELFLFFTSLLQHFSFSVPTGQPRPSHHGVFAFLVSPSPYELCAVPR

For `Cc1cnc(Nc2ccc(N3CCN(C)CC3)cc2)nc1Nc1cccc(S(=O)(=O)NC(C)(C)C)c1`, the Potency is 11.7 µM (active) in [1], 1.66 µM (active) in experiment [5] and 1.86 µM (active) in experiment [6]. Also, the Potency result in [2] and in experiment [4] was “inactive” throughout. In addition, in experiment [3], the outcome is “inactive”. The activity is 8.73% in experiment [7] and -15.4% in experiment [9]. In addition, the activity change, negative = inhibition in [8] was -1.34%.
Turning to `Cc1cc(C(=O)NOCCO)c(Nc2ccc(I)cc2F)n(C)c1=O`, the Potency result in experiment [1], in [2] and in [5] was “inactive” throughout. The outcome in experiment [3] is “inactive”.
Take `N=c1ccn2c(n1)O[C@H]1[C@@H](O)[C@@H](CO)O[C@H]12`: the Potency entry in [1] and in [2] was “inactive” each time. In addition, in experiment [3], the outcome is “inactive”. Moreover, the Potency in experiment [5] was 0.0209 µM (active); in [6], 0.0235 µM (active).
Turning to `CC(C)C[C@H](NC(=O)CNC(=O)c1cc(Cl)ccc1Cl)B1OC(=O)CC(CC(=O)O)(C(=O)O)O1` (stereo not given in full), the values for the Potency in experiment [1], in experiment [5] and in experiment [6] were 0.294 µM (active), 0.186 µM (active) and 0.118 µM (active), respectively. Besides, the Potency result in [2] and in experiment [4] was “inactive” throughout. Also, the outcome in experiment [3] is “inactive”.
`CCCCCCCCCCCCc1ccc(S(=O)(=O)Nc2nncs2)cc1`: the Potency entry in experiment [1], in experiment [2] and in [5] was “inactive” in each case. Moreover, in experiment [3], the outcome was “inactive”.
With `C[C@H](O)[C@@H]1C(=O)N2C(C(=O)O)=C(S[C@@H]3CN[C@H](CNS(N)(=O)=O)C3)[C@@H](C)[C@@H]12`, the Potency result in experiment [1], in [2], in experiment [10], in experiment [5] and in experiment [6] was “inactive” each time. The outcome in experiment [3] is “inactive”.
On to `O=C(O)c1ccc(Nc2ncc3c(n2)-c2ccc(Cl)cc2C(c2c(F)cccc2F)=NC3)cc1`, for which the Potency result in experiment [1] and in [2] was “inactive” throughout. Besides, in experiment [3], the outcome is “inactive”. The Potency in [4] is 21.3 µM (active); in [5], 258 nM (active) and 742 nM (active); in [6], 325 nM (active) and 372 nM (active).
In the case of `CCOC(=O)C=C[C@H](C[C@@H]1CCNC1=O)NC(=O)[C@@H](CC(=O)[C@@H](NC(=O)c1cc(C)on1)C(C)C)Cc1ccc(F)cc1`, the Potency result in experiment [1], in experiment [2] and in experiment [5] was “inactive” in each case. The outcome in experiment [3] was “inactive”.
As to `N#Cc1cc(NC(=O)Nc2nnc(-c3ccncc3)s2)ccc1-c1cn[nH]c1`, the Potency entry in experiment [1], in experiment [2], in [5] and in experiment [6] was “inactive” in each case. The outcome in experiment [3] was “inactive”.
With `O=[N+]([O-])c1cn2c(n1)OC[C@@H](OCc1ccc(OC(F)(F)F)cc1)C2`, the Potency entry in experiment [1], in experiment [2], in experiment [5] and in experiment [6] was “inactive” each time. Further, in experiment [3], the outcome was “inactive”.
Consider `C=Cc1c(C)c2cc3nc(cc4[nH]c(cc5nc(cc1[nH]2)C(C)=C5CCC(=O)O)c(CCC(=O)OC)c4C)[C@@]1(C)C3=CC=C(C(=O)OC)[C@H]1C(=O)OC`, for which the Potency result in [1], in experiment [2] and in experiment [5] was “inactive” throughout. The outcome in experiment [3] is “inactive”. For the same compound, the Potency in experiment [4] was 26.8 µM (active).
As for `CC(=O)NC(CS)C(=O)O` (stereo not given), the Potency result in experiment [1], in experiment [2], in experiment [5] and in experiment [6] was “inactive” in each case. In experiment [3], the outcome was “inactive”.
Consider `O=C(Nc1nnc(-c2ccco2)o1)c1cc(-c2ccccc2)nc2ccccc12`, for which the Potency result in [1] and in experiment [2] was “inactive” each time. For the same compound, the outcome in experiment [3] is “inactive”. Also, the Potency in experiment [5] is 18.6 µM (active); in [6] it was 13.2 µM (active).
With `Cc1cncc2cccc(S(=O)(=O)N3CCCN(C(=O)CN)C[C@@H]3C)c12`, the Potency entry in experiment [1] and in experiment [2] was “inactive” throughout. Also, the outcome in [3] is “inactive”. In addition, the figures for the Potency in experiment [4] and in [6] were 19 µM (active) and 1.45 µM (active), respectively.
Turning to `CC(=O)SCC(Cc1ccccc1)C(=O)NCC(=O)OCc1ccccc1` (stereo not given), the Potency result in [1], in [2], in [5] and in [6] was “inactive” each time. For the same compound, the outcome in [3] is “inactive”.
As for `O=C(O)CCCCC(CCSCc1ccccc1)SCc1ccccc1` (stereo not given), the Potency entry in experiment [1], in [2], in experiment [5] and in [6] was “inactive” in each case. For the same compound, the outcome in [3] was “inactive”.
Take `CC[C@@]1([C@@H]2O[C@@H]([C@H]3O[C@@](O)(CO)[C@H](C)C[C@H]3C)C[C@H]2C)CC[C@H]([C@]2(C)CC[C@]3(C[C@H](O)[C@@H](C)[C@@H]([C@@H](C)[C@@H](OC)[C@H](C)C(=O)O)O3)O2)O1`: the Potency result in experiment [1] and in experiment [2] was “inactive” in each case. Besides, the outcome in experiment [3] was “inactive”. In addition, the Potency was 0.162 µM (active) in [5] and 0.102 µM (active) in [6].
Regarding `COc1ccc(S(=O)(=O)Nc2cccnc2Nc2ccc(O)cc2)cc1`, the Potency result in [1] and in experiment [2] was “inactive” throughout. Besides, the outcome in [3] is “inactive”. Also, the Potency is 8.49 µM (active) in experiment [4], 9.34 µM (active) in experiment [5] and 9.34 µM (active) in [6].
Turning to `CC(C)[C@H](CO)Nc1nc(Nc2cccc(Cl)c2)c2ncn(C(C)C)c2n1`, the Potency in experiment [1] is 16.5 µM (active); in [5], 9.34 µM (active); in experiment [6], 9.34 µM (active). In addition, the Potency entry in experiment [2] is “inactive”. Also, the outcome in experiment [3] was “inactive”.
Consider `OC[C@H]1OC(O)C[C@@H](O)[C@H]1O` (stereo not given in full), for which the Potency result in experiment [1], in [2], in experiment [5] and in experiment [6] was “inactive” each time. Besides, the outcome in experiment [3] is “inactive”.
For `CCOC(=O)C1=C(C)NC(=S)NC1c1cccc(O)c1` (stereo not given), the Potency result in [1], in experiment [2] and in experiment [5] was “inactive” each time. The outcome in experiment [3] was “inactive”.
As for `C[C@H](NC(=O)Cc1cc(F)cc(F)c1)C(=O)N[C@H](C(=O)OC(C)(C)C)c1ccccc1`, the Potency entry in experiment [1], in [2], in [5] and in experiment [6] was “inactive” throughout. In addition, the outcome in [3] is “inactive”.
For `CC(C)C[C@H](NC(=O)[C@@H](NC(=O)c1cccc(-c2ccccc2)n1)[C@@H](C)O)B(O)O`, the Potency in experiment [1] was 0.0641 µM (active); in experiment [5], 29 nM (active) and 32.3 nM (active); in [6] it was 18.3 nM (active) and 22.9 nM (active). For the same compound, in experiment [2], the Potency result was “inactive”. The outcome in experiment [3] is “inactive”.
For `c1ccc(CNc2nc(NCc3ccccc3)c3ccccc3n2)cc1`, the Potency in [1] was 26.2 µM (active); in [5], 5.9 µM (active); in [6], 5.9 µM (active). Also, the Potency result in experiment [2] is “inactive”. For the same compound, the outcome in experiment [3] is “inactive”.
For `O=C1CSC(=O)N1C(CCc1ccncc1)COc1ccc(-c2cccc([N+](=O)[O-])c2)cc1` (stereo not given), the Potency result in experiment [1], in [2] and in experiment [10] was “inactive” each time. In addition, the outcome in experiment [3] is “inactive”. In addition, the figures for the Potency in experiment [5] and in experiment [6] were 14.8 µM (active) and 11.8 µM (active), respectively.
